In PubChem BioAssay (NCI) one finds growth data, which are given here for 37 compounds.

The panel holds about 83,000 compounds, 20% with a hit somewhere; the sample as a whole holds those more often.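 Each cell line was grown in a 96-well plate and treated with one concentration of compound for 48 hours. Values below 10 were considered active.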 The source made the active and inactive calls.

In the assay the test system is COLO 205 colon. As to the kind of experiment: NCI-60 one-dose screen, 48 h (100 = growth as untreated, 0 = no growth, -100 = all killed). Conditions: 10 µM.
On to `O=C(Nc1ccc(I)cc1F)c1cc(-c2ccc(F)cc2F)ccc1O`, for which the growth was -35.6% (active).

Regarding `CN1CCN(c2ccc(C(=O)/C=C/c3ccc(C#N)cc3)cc2)CC1`, the growth is 87.4% (inactive).

Consider `Cc1ccc([N+](=O)[O-])c(C(=O)Nc2ccc(-c3ccc4c(c3)NC(=O)/C4=C\c3ccc[nH]3)cc2)c1`, for which the growth is 8.99% (active). For `CN1CCO/C1=C(/NC(=O)c1ccc(Cl)cc1)[P+](c1ccccc1)(c1ccccc1)c1ccccc1`, the growth is 68.9% (inactive). In the case of `CNCc1cccc2c1OCCCCCC[C@@](C)(O)CC1(CC1)S(=O)(=O)c1ccc(cc1)-c1cnc(N)c(n1)C(=O)N2`, the growth was -89.9% (active). For `Cc1cccc(NC(=O)CSc2nc3ccc(F)cc3c(=O)n2-c2ccc(Cl)cc2)c1C`, the growth is 94.7% (inactive). The value for `CC(=O)OC[C@@]1(C)C2CC[C@]3(C)C(CC=C4C5CC(C)(C)CC[C@]5(C(=O)Nc5ccccc5)CC[C@]43C)[C@@]2(C)C[C@@H](OC(C)=O)[C@@H]1OC(C)=O` (some centres not stated) was 45.5% (inactive). The result for `CC1=C2C(=C[C@@](C)(COCOCCCl)[C@@H]2O)C(=O)[C@](C)(O)C12CC2` reads -73.7% (active). The value for `CCN1CCN(Cc2ccc(NC(=O)c3cccc(-n4cc(-c5ccc(NC(C)=O)nc5)nn4)c3)cc2C(F)(F)F)CC1` was 57.3% (inactive); that for `O=C(c1ccc(O)cc1)C1[C@H](c2ccc(Br)cc2)[C@@H](c2ccccc2)NC12C(=O)Nc1ccccc12` (some centres not stated) was -46.4% (active).

As for `Nc1nnc(-c2c[nH]c3ccc(F)cc23)c(-c2c[nH]c3ncccc23)n1`, the growth is 71.8% (inactive). As for `O=C(c1ccc(Cl)cc1)C1[C@H](c2ccccc2Br)[C@@H](c2ccccc2)NC12C(=O)Nc1ccc(Cl)cc12` (some centres not stated), the growth was 8.59% (active).

Regarding `Cc1ccc(NCC(=O)Nn2c(COc3ccccc3)nc3ccccc3c2=O)cc1`, the growth was 85% (inactive). The result for `NS(=O)(=O)c1ccc(N=Nc2c(O)n(CC(=O)Nc3ccccc3Br)c3ccccc23)cc1` reads 5.92% (active); that for `CN(C(=O)c1ccc(C(F)(F)F)cc1C(F)(F)F)c1sc2c(c1C#N)CCC(=O)C2`, 112% (inactive); that for `CC(C)(C)Nc1nc2cc(Cl)c(Cl)cc2nc1S(C)(=O)=O`, 31.2% (inactive). For the compound `Cc1ccc(/C(N)=N/c2sc(-c3ccccc3)nc2-c2ccccc2)cc1`, the growth is 91.1% (inactive). As for `O=c1cc(-c2ccccc2)oc2cc(OCCCNCc3ccccc3)cc(O)c12`, the growth is -88% (active). Regarding `CCOC(=O)C1NN(c2ccc(S(N)(=O)=O)cc2)c2nc3nc(-c4cccs4)cc(-c4cccs4)c3c(=O)n21` (configuration not stated), the growth is 81.1% (inactive).

As for `N#Cc1c(NC(=O)c2ccc(C(F)(F)F)cc2)sc2c1CCC(O)=C2`, the growth is 60.9% (inactive). As for `COc1ccc2[nH]cc(/C=N/Nc3ccc(Br)cn3)c2c1`, the growth was 37.4% (inactive).

As for `Cc1cc(C(F)(F)F)ccc1C(=O)Nc1sc2c(c1C#N)CCC(=O)C2`, the growth is -94.4% (active). The value for `Cc1ccc(F)cc1N/C=c1\s/c(=C(\C#N)C(=O)Nc2ccccc2)n(-c2ccccc2)c1=O` was 99% (inactive); that for `CCCn1c(=O)c2[nH]c(-c3ccc(OCc4nc5ccc(C)cc5[nH]4)cc3)nc2n(CCC)c1=O` was 91.3% (inactive). The result for `O=C(O)CCCCCCCCCCN1C(=O)/C(=C/c2cnc(-c3ccccc3)s2)SC1=S` reads 141% (inactive); that for `O=C1NC(=NC2CCCCCC2)N/C1=C\c1ccc2ncoc2c1`, 9.19% (active); that for `COc1ccc2[nH]c(=O)c(CSc3cccc(N)c3)cc2c1`, 2.77% (active).

Turning to `O=C(c1ccc(Cl)cc1)C1[C@H](c2ccc(Br)cc2)[C@@H](c2ccccc2)NC12C(=O)Nc1ccc(Cl)cc12` (some centres not stated), the growth was -87.7% (active). In the case of `C=CC(=O)Nc1ccc(C(=O)/C=C/c2ccc(N(C)CCF)cc2)c(O)c1`, the growth is -69.1% (active). For the compound `COc1cccc(/C=C2\N=C(C)N(CCc3ccc(S(N)(=O)=O)cc3)C2=O)c1`, the growth was 131% (inactive). In the case of `N#Cc1c(NC(=O)c2ccc(C(F)(F)F)cc2)sc2c1CCC(=O)C2`, the growth is -95.3% (active). Take `COc1cc2oc(-c3cccc(C(=O)Nc4ccc(Cl)cc4)c3)cc(=O)c2c(OCCNC(=O)CNC(=O)OC(C)(C)C)c1OC`: the growth was 56.8% (inactive).

For `Cc1ccc(C(=O)NNC(=O)CSc2nc3ccccc3c(=O)[nH]2)cc1`, the growth is 97.8% (inactive).

Consider `Brc1ccc(/C=N/Nc2ncnc3sc4c(c23)CCN(Cc2ccccc2)C4)cc1`, for which the growth is 34.8% (inactive). The value for `Cc1cc2nc3c4ccccc4n(CCO)c3nc2cc1C` was 106% (inactive); that for `O=C1NC(=NC23CC4CC(CC(C4)C2)C3)N/C1=C\c1ccc2ncccc2n1` was -19.3% (active); that for `CN1CCN(Cc2ccc(C(=O)Nc3cccc(Nc4ccc5cc(O)ccc5n4)c3)cc2C(F)(F)F)CC1` was -85.4% (active).
